# Assay results from ChEMBL document CHEMBL1961873, “Compounds: GSK PKIS; Assays: Nanosyn kinase panel” (2012).
# Where “and” joins values, the source holds several entries; their conditions need not be identical. Equal entries are not always repeated.
# What was measured:
# [1] = system: Epidermal growth factor receptor (Homo sapiens), P00533 [T790M]; conditions: at 1 µM
# [2] = system: Epidermal growth factor receptor (Homo sapiens), P00533 [L858R,T790M]; conditions: at 0.1 µM
# [3] = system: Epidermal growth factor receptor (Homo sapiens), P00533 [L858R,T790M]; conditions: at 1 µM
# [4] = molecular target: Ephrin type-A receptor 2 (Homo sapiens) (UniProt P29317); conditions: at 0.1 µM
# [5] = molecular target: Ephrin type-A receptor 2 (Homo sapiens) (UniProt P29317); conditions: at 1 µM
# [6] = molecular target: T1, Ephrin type-A receptor 3 (Homo sapiens) (UniProt P29320); conditions: at 0.1 µM
# T1 sequence (whole entry): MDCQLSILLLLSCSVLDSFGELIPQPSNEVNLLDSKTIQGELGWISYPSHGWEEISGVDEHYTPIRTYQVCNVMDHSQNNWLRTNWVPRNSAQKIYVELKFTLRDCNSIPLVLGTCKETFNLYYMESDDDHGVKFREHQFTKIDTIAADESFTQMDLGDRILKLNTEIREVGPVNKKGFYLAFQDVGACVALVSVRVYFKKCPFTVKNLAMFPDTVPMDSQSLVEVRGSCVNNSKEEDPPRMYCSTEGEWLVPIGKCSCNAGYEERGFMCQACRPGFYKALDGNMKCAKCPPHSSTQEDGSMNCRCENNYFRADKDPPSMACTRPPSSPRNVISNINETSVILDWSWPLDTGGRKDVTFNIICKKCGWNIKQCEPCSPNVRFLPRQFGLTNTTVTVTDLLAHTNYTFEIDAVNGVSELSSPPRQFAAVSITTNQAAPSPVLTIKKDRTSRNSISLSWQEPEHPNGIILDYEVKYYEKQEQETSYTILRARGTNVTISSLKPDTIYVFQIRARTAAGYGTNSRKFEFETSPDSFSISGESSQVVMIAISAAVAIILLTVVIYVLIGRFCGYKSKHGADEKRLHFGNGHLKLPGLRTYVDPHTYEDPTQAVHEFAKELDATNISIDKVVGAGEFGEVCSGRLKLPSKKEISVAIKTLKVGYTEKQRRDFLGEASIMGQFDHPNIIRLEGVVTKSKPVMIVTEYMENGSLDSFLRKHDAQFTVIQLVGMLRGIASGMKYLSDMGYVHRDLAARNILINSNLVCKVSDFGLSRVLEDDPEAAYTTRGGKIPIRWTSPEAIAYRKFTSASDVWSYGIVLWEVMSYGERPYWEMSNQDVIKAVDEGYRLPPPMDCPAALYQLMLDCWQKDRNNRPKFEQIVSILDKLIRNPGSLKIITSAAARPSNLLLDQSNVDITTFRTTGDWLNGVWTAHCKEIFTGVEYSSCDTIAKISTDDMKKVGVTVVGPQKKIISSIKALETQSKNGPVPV
# [7] = molecular target: T1, Ephrin type-A receptor 3 (Homo sapiens); conditions: at 1 µM
# [8] = molecular target: Ephrin type-A receptor 4 (Homo sapiens) (UniProt P54764); conditions: at 0.1 µM
# [9] = molecular target: Ephrin type-A receptor 4 (Homo sapiens) (UniProt P54764); conditions: at 1 µM
# [10] = molecular target: T2, Ephrin type-B receptor 2 (Homo sapiens) (UniProt P29323); conditions: at 0.1 µM
# T2 sequence (whole entry): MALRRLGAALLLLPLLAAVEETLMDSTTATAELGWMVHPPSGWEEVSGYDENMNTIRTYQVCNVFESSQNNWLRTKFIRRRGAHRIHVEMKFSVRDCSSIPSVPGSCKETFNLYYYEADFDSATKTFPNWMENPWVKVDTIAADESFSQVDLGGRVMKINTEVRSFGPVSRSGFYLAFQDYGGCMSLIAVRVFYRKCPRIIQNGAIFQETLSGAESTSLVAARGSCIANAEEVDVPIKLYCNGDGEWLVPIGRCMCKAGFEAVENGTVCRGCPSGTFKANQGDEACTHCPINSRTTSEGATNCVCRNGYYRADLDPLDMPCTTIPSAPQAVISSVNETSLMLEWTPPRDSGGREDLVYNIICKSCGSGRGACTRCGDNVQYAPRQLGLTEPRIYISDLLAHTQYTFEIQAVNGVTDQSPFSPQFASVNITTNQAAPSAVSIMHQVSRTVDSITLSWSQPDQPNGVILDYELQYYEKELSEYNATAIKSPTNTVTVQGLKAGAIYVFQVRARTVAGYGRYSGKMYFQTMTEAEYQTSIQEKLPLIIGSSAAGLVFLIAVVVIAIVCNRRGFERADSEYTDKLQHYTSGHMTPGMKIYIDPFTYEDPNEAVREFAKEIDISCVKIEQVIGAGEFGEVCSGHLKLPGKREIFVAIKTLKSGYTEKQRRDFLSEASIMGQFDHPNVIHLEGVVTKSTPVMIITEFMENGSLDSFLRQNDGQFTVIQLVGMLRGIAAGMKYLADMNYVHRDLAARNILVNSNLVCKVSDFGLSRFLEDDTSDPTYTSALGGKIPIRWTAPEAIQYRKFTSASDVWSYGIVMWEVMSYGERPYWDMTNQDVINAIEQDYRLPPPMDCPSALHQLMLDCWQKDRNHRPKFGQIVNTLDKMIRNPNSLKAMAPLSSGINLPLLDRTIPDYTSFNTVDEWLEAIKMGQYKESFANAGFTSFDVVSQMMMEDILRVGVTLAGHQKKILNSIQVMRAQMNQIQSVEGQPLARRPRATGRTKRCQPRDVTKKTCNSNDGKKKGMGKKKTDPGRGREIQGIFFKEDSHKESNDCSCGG
# [11] = molecular target: T2, Ephrin type-B receptor 2 (Homo sapiens); conditions: at 1 µM
# [12] = molecular target: T3, Ephrin type-B receptor 3 (Homo sapiens) (UniProt P54753); conditions: at 0.1 µM
# T3 sequence (whole entry): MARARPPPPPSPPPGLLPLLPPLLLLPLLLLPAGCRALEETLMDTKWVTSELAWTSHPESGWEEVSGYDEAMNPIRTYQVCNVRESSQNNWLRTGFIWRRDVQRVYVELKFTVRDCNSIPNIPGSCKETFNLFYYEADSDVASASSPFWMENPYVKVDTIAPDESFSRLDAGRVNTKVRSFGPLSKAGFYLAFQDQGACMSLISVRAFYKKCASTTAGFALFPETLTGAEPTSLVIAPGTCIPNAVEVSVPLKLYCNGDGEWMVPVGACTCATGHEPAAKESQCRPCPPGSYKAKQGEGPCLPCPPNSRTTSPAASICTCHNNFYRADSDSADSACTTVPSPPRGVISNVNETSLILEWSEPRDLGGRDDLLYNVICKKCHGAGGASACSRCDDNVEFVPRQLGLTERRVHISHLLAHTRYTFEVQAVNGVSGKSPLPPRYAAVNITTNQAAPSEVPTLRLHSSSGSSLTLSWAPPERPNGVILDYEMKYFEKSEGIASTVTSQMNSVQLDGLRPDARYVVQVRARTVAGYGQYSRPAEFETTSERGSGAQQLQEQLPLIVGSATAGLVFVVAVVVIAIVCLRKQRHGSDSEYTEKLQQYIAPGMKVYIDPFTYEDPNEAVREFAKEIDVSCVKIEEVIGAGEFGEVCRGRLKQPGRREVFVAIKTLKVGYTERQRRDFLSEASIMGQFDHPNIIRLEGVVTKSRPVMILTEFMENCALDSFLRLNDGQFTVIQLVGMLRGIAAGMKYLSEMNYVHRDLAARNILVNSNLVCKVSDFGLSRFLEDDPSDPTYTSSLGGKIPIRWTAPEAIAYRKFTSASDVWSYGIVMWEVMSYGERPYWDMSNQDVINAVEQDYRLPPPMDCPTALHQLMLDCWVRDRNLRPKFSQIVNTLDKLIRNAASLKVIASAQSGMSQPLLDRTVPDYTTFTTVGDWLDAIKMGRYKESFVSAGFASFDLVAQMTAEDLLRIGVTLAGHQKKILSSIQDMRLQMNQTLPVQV
# [13] = molecular target: T3, Ephrin type-B receptor 3 (Homo sapiens); conditions: at 1 µM
# [14] = molecular target: T4, Ephrin type-B receptor 4 (Homo sapiens) (UniProt P54760); conditions: at 0.1 µM
# T4 sequence (whole entry): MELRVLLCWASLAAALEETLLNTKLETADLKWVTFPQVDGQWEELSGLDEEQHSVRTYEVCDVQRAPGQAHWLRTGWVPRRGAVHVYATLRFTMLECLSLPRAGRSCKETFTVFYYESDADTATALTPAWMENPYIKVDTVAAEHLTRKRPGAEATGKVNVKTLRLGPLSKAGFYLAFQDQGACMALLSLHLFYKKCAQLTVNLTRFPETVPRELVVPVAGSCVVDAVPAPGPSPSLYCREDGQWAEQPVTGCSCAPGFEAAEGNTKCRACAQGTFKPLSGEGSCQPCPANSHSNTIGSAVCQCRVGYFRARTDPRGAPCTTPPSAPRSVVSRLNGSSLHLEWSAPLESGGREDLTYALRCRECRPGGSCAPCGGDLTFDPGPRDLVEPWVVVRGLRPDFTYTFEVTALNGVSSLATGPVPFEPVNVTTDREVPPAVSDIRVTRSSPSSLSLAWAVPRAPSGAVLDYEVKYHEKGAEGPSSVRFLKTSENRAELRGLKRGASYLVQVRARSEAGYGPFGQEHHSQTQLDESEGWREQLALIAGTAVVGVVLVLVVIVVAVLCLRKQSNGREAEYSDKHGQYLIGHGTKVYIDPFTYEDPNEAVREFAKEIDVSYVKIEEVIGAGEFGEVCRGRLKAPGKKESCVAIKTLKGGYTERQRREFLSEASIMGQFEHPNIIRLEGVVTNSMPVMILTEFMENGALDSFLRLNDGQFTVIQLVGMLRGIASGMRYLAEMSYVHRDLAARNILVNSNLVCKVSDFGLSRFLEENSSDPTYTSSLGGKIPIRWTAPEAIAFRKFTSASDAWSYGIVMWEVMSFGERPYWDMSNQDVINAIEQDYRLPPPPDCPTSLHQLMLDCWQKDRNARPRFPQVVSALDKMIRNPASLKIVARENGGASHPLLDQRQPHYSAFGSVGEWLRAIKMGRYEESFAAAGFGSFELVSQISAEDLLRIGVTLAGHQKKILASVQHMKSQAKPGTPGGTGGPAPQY
# [15] = molecular target: T4, Ephrin type-B receptor 4 (Homo sapiens); conditions: at 1 µM
# [16] = molecular target: Receptor tyrosine-protein kinase erbB-2 (Homo sapiens) (UniProt P04626); conditions: at 0.1 µM
# [17] = molecular target: Receptor tyrosine-protein kinase erbB-2 (Homo sapiens) (UniProt P04626); conditions: at 1 µM
# [18] = molecular target: Receptor tyrosine-protein kinase erbB-4 (Homo sapiens) (UniProt Q15303); conditions: at 0.1 µM
# [19] = molecular target: Receptor tyrosine-protein kinase erbB-4 (Homo sapiens) (UniProt Q15303); conditions: at 1 µM
# [20] = molecular target: Tyrosine-protein kinase Fer (Homo sapiens) (UniProt P16591); conditions: at 0.1 µM;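 further: reported figures are averaged percent inhibition of FER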
# Chain of Tyrosine-protein kinase Fer (Homo sapiens) (P16591 whole entry, looked up): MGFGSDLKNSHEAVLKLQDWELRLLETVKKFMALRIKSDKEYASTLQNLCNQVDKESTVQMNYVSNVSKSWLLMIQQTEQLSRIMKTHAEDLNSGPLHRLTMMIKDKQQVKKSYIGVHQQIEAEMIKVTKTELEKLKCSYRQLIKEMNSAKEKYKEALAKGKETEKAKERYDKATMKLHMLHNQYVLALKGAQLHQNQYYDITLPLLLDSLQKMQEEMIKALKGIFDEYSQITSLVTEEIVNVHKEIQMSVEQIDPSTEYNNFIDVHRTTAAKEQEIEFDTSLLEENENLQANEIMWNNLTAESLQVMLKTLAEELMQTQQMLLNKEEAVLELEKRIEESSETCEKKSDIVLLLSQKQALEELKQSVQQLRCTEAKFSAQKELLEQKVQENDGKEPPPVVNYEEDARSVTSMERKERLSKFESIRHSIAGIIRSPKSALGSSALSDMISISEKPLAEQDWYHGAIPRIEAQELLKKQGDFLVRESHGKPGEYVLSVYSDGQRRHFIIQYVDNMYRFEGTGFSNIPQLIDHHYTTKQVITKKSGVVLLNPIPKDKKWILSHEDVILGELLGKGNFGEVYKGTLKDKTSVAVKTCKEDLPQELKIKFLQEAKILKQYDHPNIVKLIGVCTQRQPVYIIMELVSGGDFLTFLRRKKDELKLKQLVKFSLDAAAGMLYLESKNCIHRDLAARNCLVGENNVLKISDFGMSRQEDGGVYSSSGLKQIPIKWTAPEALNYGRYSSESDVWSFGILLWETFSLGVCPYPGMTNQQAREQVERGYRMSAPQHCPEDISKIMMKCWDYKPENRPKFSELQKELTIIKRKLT
# Chain of Receptor tyrosine-protein kinase erbB-2 (Homo sapiens) (P04626 whole entry): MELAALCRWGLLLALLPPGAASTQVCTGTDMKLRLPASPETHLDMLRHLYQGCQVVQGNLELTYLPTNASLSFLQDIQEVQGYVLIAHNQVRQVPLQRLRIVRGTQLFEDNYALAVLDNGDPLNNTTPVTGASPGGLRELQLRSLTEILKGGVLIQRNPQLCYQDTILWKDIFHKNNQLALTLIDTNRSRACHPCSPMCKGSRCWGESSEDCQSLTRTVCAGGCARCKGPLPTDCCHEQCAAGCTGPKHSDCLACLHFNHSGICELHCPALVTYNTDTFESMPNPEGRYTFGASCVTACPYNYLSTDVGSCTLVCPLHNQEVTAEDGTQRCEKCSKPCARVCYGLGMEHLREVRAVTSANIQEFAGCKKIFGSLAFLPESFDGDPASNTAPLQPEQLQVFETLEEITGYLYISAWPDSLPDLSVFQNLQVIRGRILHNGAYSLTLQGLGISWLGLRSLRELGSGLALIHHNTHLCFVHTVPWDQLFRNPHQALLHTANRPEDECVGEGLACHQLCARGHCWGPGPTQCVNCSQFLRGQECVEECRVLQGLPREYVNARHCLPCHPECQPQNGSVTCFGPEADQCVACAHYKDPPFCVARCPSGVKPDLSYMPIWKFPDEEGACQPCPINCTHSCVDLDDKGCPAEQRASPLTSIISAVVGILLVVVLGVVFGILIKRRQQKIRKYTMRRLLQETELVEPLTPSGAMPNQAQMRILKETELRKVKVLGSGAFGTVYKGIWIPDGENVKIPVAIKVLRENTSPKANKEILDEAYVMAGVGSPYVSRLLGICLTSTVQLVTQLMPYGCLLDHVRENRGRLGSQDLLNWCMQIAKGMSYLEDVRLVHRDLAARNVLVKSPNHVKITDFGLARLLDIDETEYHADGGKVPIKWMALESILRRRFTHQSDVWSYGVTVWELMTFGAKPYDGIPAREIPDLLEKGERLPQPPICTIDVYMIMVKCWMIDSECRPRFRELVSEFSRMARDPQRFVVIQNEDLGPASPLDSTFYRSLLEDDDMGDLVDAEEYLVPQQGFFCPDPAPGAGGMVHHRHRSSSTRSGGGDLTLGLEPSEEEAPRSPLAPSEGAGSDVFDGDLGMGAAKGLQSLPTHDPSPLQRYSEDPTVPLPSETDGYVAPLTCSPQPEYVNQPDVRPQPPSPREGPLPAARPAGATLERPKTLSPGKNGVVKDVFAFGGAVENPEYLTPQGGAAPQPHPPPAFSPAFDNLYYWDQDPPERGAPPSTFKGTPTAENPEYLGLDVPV
# Chain of Ephrin type-A receptor 4 (Homo sapiens) (P54764 whole entry): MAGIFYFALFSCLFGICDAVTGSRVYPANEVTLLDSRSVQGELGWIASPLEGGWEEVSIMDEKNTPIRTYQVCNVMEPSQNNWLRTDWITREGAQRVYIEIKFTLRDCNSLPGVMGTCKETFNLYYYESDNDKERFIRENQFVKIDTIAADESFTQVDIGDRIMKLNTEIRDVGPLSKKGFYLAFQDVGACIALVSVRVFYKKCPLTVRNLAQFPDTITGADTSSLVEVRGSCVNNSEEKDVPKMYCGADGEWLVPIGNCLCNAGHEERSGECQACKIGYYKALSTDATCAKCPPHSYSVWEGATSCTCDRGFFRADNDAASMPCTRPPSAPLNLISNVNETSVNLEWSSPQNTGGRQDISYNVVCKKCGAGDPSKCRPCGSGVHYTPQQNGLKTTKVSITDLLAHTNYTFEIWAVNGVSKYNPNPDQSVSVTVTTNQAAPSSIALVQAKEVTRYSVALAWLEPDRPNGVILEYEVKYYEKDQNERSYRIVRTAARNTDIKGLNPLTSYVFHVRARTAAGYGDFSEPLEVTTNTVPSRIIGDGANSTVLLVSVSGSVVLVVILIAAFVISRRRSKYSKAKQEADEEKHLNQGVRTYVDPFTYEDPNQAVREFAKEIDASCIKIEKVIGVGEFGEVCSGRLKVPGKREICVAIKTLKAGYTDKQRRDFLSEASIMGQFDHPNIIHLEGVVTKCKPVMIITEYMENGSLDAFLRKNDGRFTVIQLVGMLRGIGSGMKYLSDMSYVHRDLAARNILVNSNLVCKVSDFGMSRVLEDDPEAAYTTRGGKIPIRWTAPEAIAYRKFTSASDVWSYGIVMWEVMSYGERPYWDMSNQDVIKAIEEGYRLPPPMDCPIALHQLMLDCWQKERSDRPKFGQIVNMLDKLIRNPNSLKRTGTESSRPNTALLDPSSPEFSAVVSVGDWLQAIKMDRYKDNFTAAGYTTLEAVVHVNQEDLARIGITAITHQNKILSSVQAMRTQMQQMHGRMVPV
# Chain of Epidermal growth factor receptor (Homo sapiens), P00533 [L858R,T790M] (P00533 whole entry T790M/L858R, looked up): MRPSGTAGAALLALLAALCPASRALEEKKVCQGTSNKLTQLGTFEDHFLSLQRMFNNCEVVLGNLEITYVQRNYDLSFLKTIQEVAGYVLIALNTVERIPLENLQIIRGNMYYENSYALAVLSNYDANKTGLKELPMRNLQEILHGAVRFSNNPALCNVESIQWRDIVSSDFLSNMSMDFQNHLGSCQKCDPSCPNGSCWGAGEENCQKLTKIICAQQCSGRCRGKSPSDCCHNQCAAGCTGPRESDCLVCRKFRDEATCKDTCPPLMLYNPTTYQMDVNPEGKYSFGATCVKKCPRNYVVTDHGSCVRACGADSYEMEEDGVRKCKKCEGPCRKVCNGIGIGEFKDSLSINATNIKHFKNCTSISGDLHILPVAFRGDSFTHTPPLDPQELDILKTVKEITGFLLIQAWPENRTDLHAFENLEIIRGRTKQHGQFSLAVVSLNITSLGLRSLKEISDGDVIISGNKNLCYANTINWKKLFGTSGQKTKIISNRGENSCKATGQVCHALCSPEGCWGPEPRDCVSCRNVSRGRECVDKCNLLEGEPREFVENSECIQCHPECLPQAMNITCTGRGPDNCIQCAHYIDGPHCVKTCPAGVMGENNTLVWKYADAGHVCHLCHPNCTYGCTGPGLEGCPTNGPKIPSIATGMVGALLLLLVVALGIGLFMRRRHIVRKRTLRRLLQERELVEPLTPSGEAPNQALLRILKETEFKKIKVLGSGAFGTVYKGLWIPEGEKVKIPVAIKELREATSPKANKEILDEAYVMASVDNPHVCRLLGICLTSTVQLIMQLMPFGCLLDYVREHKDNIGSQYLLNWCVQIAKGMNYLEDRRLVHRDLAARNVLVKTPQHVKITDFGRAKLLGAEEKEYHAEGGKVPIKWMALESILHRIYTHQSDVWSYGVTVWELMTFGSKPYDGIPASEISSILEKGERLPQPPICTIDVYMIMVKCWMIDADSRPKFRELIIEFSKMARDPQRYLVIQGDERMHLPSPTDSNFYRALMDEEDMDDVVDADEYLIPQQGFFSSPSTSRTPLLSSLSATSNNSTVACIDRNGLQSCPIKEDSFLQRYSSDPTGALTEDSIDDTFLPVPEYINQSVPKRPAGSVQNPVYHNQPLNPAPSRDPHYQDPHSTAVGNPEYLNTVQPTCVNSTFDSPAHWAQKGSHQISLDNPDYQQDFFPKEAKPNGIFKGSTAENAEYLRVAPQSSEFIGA
SMILES,inhibition [1],inhibition [2],inhibition [3],inhibition [4],inhibition [5],inhibition [6],inhibition [7],inhibition [8],inhibition [9],inhibition [10],inhibition [11],inhibition [12],inhibition [13],inhibition [14],inhibition [15],inhibition [16],inhibition [17],inhibition [18],inhibition [19],inhibition [20]
CS(=O)(=O)Nc1ccc(-c2ccc3c(NC(=O)C4CC4)n[nH]c3c2)cc1,0.23%,0.3%,0.93%,2.88%,1.54%,5.15%,4.1%,5.41%,1.08%,9.15%,11.6%,4.92%,4.97%,2.13%,4.33%,-0.58%,-2.83%,-5.65%,9.99%,9.81%
Cc1cc(O)cc(C)c1/C=C/c1cncc(C(N)=O)c1,1.53%,0.06%,1.88%,8.68%,47.2%,5.13%,19.5%,18.6%,69.2%,16.3%,56.7%,5.06%,9.99%,9.23%,46.1%,5.08%,-0.51%,12.7%,14.4%,2%
CCn1c(-c2nonc2N)nc2cncc(C(=O)NCCNC)c21,4.6%,1.4%,5.19%,0.81%,-0.9%,1.15%,5.09%,7.32%,10.1%,12.1%,7.7%,3.02%,3.19%,-0.07%,0.78%,5.03%,3.74%,10.7%,12.2%,4.13%
CS(=O)(=O)CCNCc1ccc(-c2ccc3ncnc(Nc4ccc(OCc5ccccc5)cc4)c3c2)o1,12.4%,0.12%,4.35%,1.77%,1.18%,5.21%,5.62%,9.98%,11.5%,6.07%,7.66%,5.28%,5.08%,3.4%,3%,15.1%,73%,84.6%,96.6%,1.45%
CN1CCC(n2cnc(-c3ccc(F)cc3)c2-c2ccnc(NCCO)n2)CC1,4.06%,1.79%,5.98%,2.31%,-0.04%,5.3%,5.33%,7.76%,14.7%,8.26%,10.7%,4.67%,2%,1.85%,8.07%,0.93%,6.66%,9.26%,12.3%,7.03%
CN1CCC(C(=O)Nc2n[nH]c3nc(-c4ccc(O)cc4)c(Br)cc23)CC1,2.93% and 1.04%,-0.55% and -2.98%,1.4% and -0.59%,-3.15% and 0%,-2.77% and -1.38%,-0.96% and 1.14%,-1.23% and 3.96%,7.94% and 4.03%,10.9% and 9.16%,2.8% and -0.98%,8.11% and 8.66%,1.14% and 1.43%,1.83% and 4.59%,-1.77% and 1.07%,-1.46% and 4.54%,6.86% and 3.66%,7.03% and 4.93%,6.26% and 5.04%,8.49% and 8.92%,4.47% and -1.58%
